{"source": "PubChem BioAssay (NCI)", "note": "This is part of a sample that, as a whole, favours compounds with a hit. Of some 83,000 tested, about 20% had one in any assay.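 A percent growth of 40 corresponds to 60% growth inhibition; 0 means no net growth; -100 means all cells died. Active threshold: below 10.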 The source made the active and inactive calls."}
{"test_system": "DU-145 prostate", "test": "NCI-60 one-dose screen, 48 h (100 = growth as untreated, 0 = no growth, -100 = all killed)", "conditions": "10 µM unless noted"}
{"compound": "COc1cc2cc(C(=O)N3C[C@@H](CCl)c4c3cc(OC(=O)N(CCC(=O)N3CCN(C)CC3)C3CCCCC3)c3ccccc43)[nH]c2c(OC)c1OC", "growth": "-73.5% (active)"}
{"compound": "Clc1ccc(Nc2nnc(-c3c[nH]c4ccccc34)o2)cc1", "growth": "91% (inactive)"}
{"compound": "Cc1ccc(S(=O)(=O)N(CCn2ccnc2[N+](=O)[O-])CCn2ccnc2[N+](=O)[O-])cc1", "growth": "106% (inactive)"}
{"compound": "O=C(N/N=C/c1ccsc1)c1[nH]c2ccc(Br)cc2c1-c1ccccc1", "growth": "-26.4% (active)"}
{"compound": "Cc1ccc2nc(NC(=O)Nc3cccc(Cl)c3)sc2c1", "growth": "118% (inactive)"}
{"compound": "N/C(=N\\c1nc2ccc([N+](=O)[O-])cc2s1)NC(=O)Nc1ccccc1Cl", "growth": "45.5% (inactive)"}
{"compound": "COc1ccc(/C=C/C(=O)c2ccc(S(=O)(=O)NCCNc3nc(N(C)C)nc(N4CCOCC4)n3)cc2)cc1", "growth": "103% (inactive)"}
{"compound": "O=C(NN1C(=O)/C(=C/C=C/c2ccc([N+](=O)[O-])o2)SC1=S)c1ccncc1", "growth": "-95% (active)"}
{"compound": "Nc1nnc(CS(=O)(=O)c2ccccc2)s1", "growth": "113% (inactive)"}
{"compound": "CS(=O)(=O)c1ccc(-n2nc(C(=O)NCc3ccccc3)cc2-c2ccc(Cl)cc2)cc1", "growth": "91.4% (inactive)"}
{"compound": "Cc1cccc(NCC(=O)N2CCN(c3ncnc4c3cnn4-c3ccccc3)CC2)c1", "growth": "75.4% (inactive)"}
{"compound": "CCCCCCCOc1ccc(S(=O)(=O)Nc2ccc(C)c(F)c2C(=O)O)cc1", "growth": "104% (inactive)"}
{"compound": "O=C(NNC(=O)c1ccc(OCc2nc3ccc(Cl)cc3[nH]2)cc1)Nc1ccc(Cl)c(C(F)(F)F)c1", "growth": "65.7% (inactive)"}
{"compound": "OC(c1ccccc1)(c1ccccc1)C1CCN(c2ccc3nnc(Cl)n3n2)CC1", "growth": "54.6% (inactive)"}
{"compound": "CCOC(=O)c1ccc(NC(=S)NC(=O)c2cccc(NC(=O)c3ccc(C)cc3)c2)cc1", "growth": "105% (inactive)"}
{"compound": "COC(=O)c1cccc(Oc2ccc(NC(=O)Nc3cc(C(F)(F)F)ccc3F)cc2)c1", "growth": "78.8% (inactive)"}
{"compound": "CCCn1c(NC(=O)c2cccc(C(N)=O)c2)nc2cc(CN3CCCCC3)ccc21", "growth": "103% (inactive)"}
{"compound": "COC(=O)c1c(C(=O)OC)c2c3ccccc3c3ccccc3n2c1C(=O)C(F)(F)F", "growth": "106% (inactive)"}
{"compound": "CCOc1ccccc1[C@H]1C(C(=O)c2ccc(Cl)cc2)C2(N[C@@H]1c1ccccc1)C(=O)Nc1ccccc12", "note": "(stereo partly drawn)", "growth": "31% (inactive)"}
{"compound": "COc1ccc(N=Nc2c(N)nn3c(N)c(C#N)c(-c4ccccc4)nc23)cc1", "growth": "24.4% (inactive)"}
{"compound": "O=C(Nc1ccc(S(=O)(=O)N2CCCCC2)cc1)C(Cl)Cl", "growth": "104% (inactive)"}
{"compound": "O=C1Nc2ccccc2/C1=C/C(=O)c1cc2ccccc2oc1=O", "growth": "97.3% (inactive)"}
{"compound": "C/C(=N\\Nc1ccc(C(=O)O)cc1)c1cnn(-c2cc(=O)[nH]c3ccc(C)cc23)c1C", "growth": "107% (inactive)"}
{"compound": "CN(C)c1nc(NCCNS(=O)(=O)c2ccc(C(=O)/C=C/c3ccccc3)cc2)nc(N2CCOCC2)n1", "growth": "89.6% (inactive)"}
{"compound": "COc1cc(CNC(=O)C[C@H](C)CCC=C(C)C)ccc1OCc1cn(-c2ccc(Br)cc2)nn1", "growth": "92.7% (inactive)"}
{"compound": "COc1ccc(-n2c(NC(=O)N3CCN(C)CC3)c(C#N)c3ccccc32)cc1", "growth": "41.2% (inactive)"}
{"compound": "O=C1CCC(N2C(=O)c3cccc(NCCCCCC(=O)N4CCN(c5ccc6nc7c(nc6c5C(F)(F)F)C(=O)c5ncccc5C7=O)CC4)c3C2=O)C(=O)N1", "note": "(stereo not drawn)", "growth": "-88.3% (active)"}
{"compound": "O=C(CSc1nc2sc3c(c2c(=O)n1-c1ccc(Cl)cc1)CCCC3)NNC(=O)c1ccc(Br)cc1", "growth": "97.4% (inactive)"}
{"compound": "COc1ccc2[nH]c(O)c(N=NC(=O)c3ccc4nc(-c5ccc(Cl)cc5)[nH]c4c3)c2c1", "growth": "65.6% (inactive)"}
{"compound": "COc1cc(/C=N/NC(=O)c2ccc(OCc3nc4ccc(C)cc4[nH]3)cc2)cc(OC)c1OC", "growth": "62.2% (inactive)"}
{"compound": "CC(C)(C)C(=O)C1CC(C#N)=C2C=Cc3c(ccc4ccccc34)N21", "note": "(stereo not drawn)", "growth": "102% (inactive)"}
{"compound": "COc1cc(NC(=O)C(C)C)ccc1C(=O)NC(=S)Nc1ccc(S(N)(=O)=O)cc1", "growth": "106% (inactive)"}
{"compound": "COc1c2c(c(Br)c3c1C(CCc1ccccc1)N(C)CC3)OCO2", "note": "(stereo not drawn)", "growth": "56.7% (inactive)"}
{"compound": "COc1ccc(CCC2NCCc3c(Br)c4c(c(OC)c32)OCO4)cc1", "note": "(stereo not drawn)", "growth": "33.8% (inactive)"}
{"compound": "O=CNc1ccc(-n2cnc3cc(-c4ccc(O)cc4)ccc32)cc1", "growth": "86.7% (inactive)"}
{"compound": "N#CCc1nnc(NC(=O)c2ccc(-n3c(=O)[nH]c4ccccc4c3=O)cc2)s1", "growth": "128% (inactive)"}
{"compound": "FC(F)(F)c1cc2c(Cl)ncnc2n1CCN1CCOCC1", "growth": "73.6% (inactive)"}
{"compound": "Nc1cc(-c2c[nH]c3ccc(Br)cc23)nc2cc(-c3c[nH]c4ccccc34)nn12", "growth": "-47.5% (active)"}
